# Test results reported in PubChem BioAssay (NCI).
# The panel holds about 83,000 compounds, 20% with a hit somewhere; the sample as a whole holds those more often.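 Assay: single dose, 48 h. Readout: percent growth (0 = no net growth; negative = cell death). Active: <10.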 Unmarked numbers belong to inactive results. Active and inactive are the calls of the source.
# System: MDA-MB-468 breast
# Assay: NCI-60 one-dose screen, 48 h (100 = growth as untreated, 0 = no growth, -100 = all killed)
# Settings: 10 µM unless noted
row,Structure (SMILES),growth
1,C[C@]12CCc3nc(Nc4cccc(O)c4)sc3C1=CC[C@@H]1[C@@H]2CC[C@]2(C)/C(=N\NC(N)=S)CC[C@@H]12,-32.7% (active)
2,Cc1nn(C)c2ncnc(N/N=C/c3cccc(O)c3O)c12,-11% (active)
3,Nc1ncc(-c2ccc3ncnc(N4CCc5cc(F)c(F)cc54)c3c2)cn1,4.19% (active)
4,N#CC1C(=N)Cc2ccccc2-c2ccccc21 (stereo not given),9.26% (active)
5,COc1cc(CNC(=O)CCCCC[P+](c2ccccc2)(c2ccccc2)c2ccccc2)c(OC)c2c1OCO2,6.74% (active)
6,Cn1cc(-c2csc(-c3cn(C)c4ccccc34)n2)c2cnccc21,-27.1% (active)
7,COc1cc(OC)cc(-c2ccc(-c3ccc(C(=N)N)o3)o2)c1,10.5%
8,COC(=O)c1c2c(c(C)[n+]([O-])c1C)C(=O)C(NCc1ccc(OC)cc1)=CC2=O,-6.29% (active)
9,CCCCNC(=O)c1ccc(OCC)cc1,117%
10,COC(=O)/C(CCC=C(C)C)=C1\[C@@H](OC(C)=O)C[C@@]2(C)[C@H]1C[C@@H](O)[C@H]1[C@@]3(C)CC[C@H](NCCO)[C@@H](C)[C@@H]3CC[C@@]12C,104%
11,CNc1ccc(CSc2ccc(C)cc2)cc1,15.6%
12,CC(=O)NCC(=O)c1ccc([N+](=O)[O-])cc1,117%
13,CC(=O)OC1CC2CCC1(C)C2(C)C (stereo not given),103%
14,Cc1cc(C(=O)CCCC(=O)c2cc(C)c(O)c(C)c2)cc(C)c1O,-3.17% (active)
15,O=C(Cc1ccccc1)C(F)(F)F,111%
16,CN(C)CCCSc1ccccc1NC1=C(Cl)C(=O)C(Nc2ccccc2SCCCN(C)C)=C(Cl)C1=O,-61.4% (active)
17,CSc1nc(N)n2nccc2n1,114%
18,CCCCCCCCNC(=O)[C@@H](N)CSCOC(C)=O,89.8%
19,O=c1nc(N2CCOCC2)oc2c(-c3cccc4ccccc34)cccc12,76.5%
20,COc1ccc(-c2nc(/C=C3\SC(=NCc4ccccc4)NC3=O)c3ccccn23)cc1,-56.9% (active)

row,Structure (SMILES),growth
1,O=C(Nc1cccc(-n2cc(-c3ccncc3)c(-c3ccc(Cl)c(O)c3)n2)c1)Nc1cc(C(F)(F)F)cc(C(F)(F)F)c1,-23.9% (active)
2,Nc1nc(SCC2(CCl)COC2)c2[nH]cnc2n1,108%
3,CC(=O)c1cc2c(N)c(C(=O)Nc3cncc4ccccc34)sc2nc1C,97%
4,COc1ccc(NC(=O)c2ccc(C(=O)Nc3ccc(OC)cc3OC)cc2)c(OC)c1,85%
5,Cn1cc(-c2nn3cc(-c4ccccc4)nc3s2)c2ccccc21,71.5%
6,COc1ccc(-n2nc(C(=O)NCC(=O)O)nc2-c2ccccc2)cc1,115%
7,COc1cccc(-c2nc3sccn3c2-c2ccnc(NCCCNS(=O)(=O)c3ccc(F)cc3)c2)c1,13.3%
8,CC1CC2Oc3ccc(Cl)cc3C(=O)N2O1 (stereo not given),94.5%
9,CC(=O)Oc1ccccc1C(=O)Nc1cc(C(C)C)ccc1C,-5.42% (active)
10,Cc1onc2c(-c3ccccc3)n[nH]c(=O)c12,98.3%
11,N#C/C=C(\c1ccc([N+](=O)[O-])cc1)n1nnc2cc(Cl)c(Cl)cc21,-47.4% (active)
12,CC[N+](C)(CC)CCCC(C)Nc1ccnc2cc(Cl)ccc12 (stereo not given),119%
13,CCNCCCn1c2c(c3ccc([N+](=O)[O-])cc3c1=O)C(=O)c1cc(OC)cnc1-2,-34.3% (active)
14,Cc1ccc(C(=O)Nc2ccccc2N)cc1,79.1%
15,C=C(CNCCc1ccc(O)cc1)[C@@H]1CC[C@]2(CO)CC[C@]3(C)[C@H](CC[C@@H]4[C@@]5(C)CCC(NCCc6ccc(O)cc6)C(C)(C)[C@@H]5CC[C@]43C)[C@@H]12 (stereo not given in full),-74.6% (active)
16,O=c1ccn(C2OC(CO)C(O)C2F)c(=O)[nH]1 (stereo not given),105%
17,C=C(C)[C@@H]1CC[C@]2(C(=O)ON)CC[C@]3(C)[C@H](CC[C@@H]4[C@@]5(C)C/C(=C/c6ccc(Br)cc6)C(=O)C(C)(C)[C@@H]5CC[C@]43C)[C@@H]12,73.2%
18,Cc1ccccc1NC(=O)c1sc2nc3c(cc2c1N)CCCC3,11.8%
19,Cc1ccc(C2=N[C@H]3CCC[C@@H]3N(c3ccccc3)C(C(Cl)Cl)=N2)cc1,116%
20,CCN1C(=O)N(CC)C2Nn3c(s/c(=C\c4ccc(OC)cc4)c3=O)=NC21 (stereo not given),14.1%
